# Screening results from PubChem BioAssay.
# PME-1 inh = blocks human protein phosphatase methylesterase 1; AID 2130; recombinant PME-1, FP-Rh probe fluorescence polarization; inhibition, % at 5.9 µM; Q9Y570; 0.53% of 320,000 active;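 active = inhibition above the campaign mean of all compounds plus 3 SD, cut at about 26% in these data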;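 note: competitive labeling of PME-1 active site by serine hydrolase directed probe; 0% = PME-1 with DMSO and 100% = wells lacking PME-1 enzyme; inhibitors block probe labeling so polarization falls and inhibition rises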
# LYPLA2 counter = LYPLA2 (human) inhibition in PME1 counter-screen. O95372. recombinant LYPLA2, FP-Rh probe fluorescence polarization. inhibition, % at 5.9 µM. 0.38% of 320,000 active;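 active = inhibition above the screen-wide mean plus 3 SD, limit set per campaign, cut at about 26% in these data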;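 note: 0% = LYPLA2 with DMSO and 100% = wells lacking LYPLA2 enzyme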
# PAD4 FP inh = blocks human protein arginine deiminase 4; Q9UM07; recombinant PAD4, RCA probe fluorescence polarization; inhibition, % at 6.36 µM; 0.41% of 330,000 active; AID 485272;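 active = percent inhibition above a cutoff equal to the mean of all tested compounds plus 3 SD, cut at about 15% in these data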;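 note: 0% = PAD4 with RCA probe and DMSO and 100% = probe without PAD4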
# GSTO1 inh = GSTO1 inhibition, counter-screen for RBBP9 inhibitors; P78417; recombinant GSTO1, activity-based probe fluorescence polarization; inhibition, % at 5.96 µM; 1.1% of 300,000 active; AID 1974;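 active = inhibition above the campaign mean inhibition plus 3 SD, cut at about 35% in these data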;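 note: 0% = GSTO1-1 with DMSO and 100% = wells lacking GSTO1-1 enzyme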
# Target sequence (P78417 whole entry, looked up): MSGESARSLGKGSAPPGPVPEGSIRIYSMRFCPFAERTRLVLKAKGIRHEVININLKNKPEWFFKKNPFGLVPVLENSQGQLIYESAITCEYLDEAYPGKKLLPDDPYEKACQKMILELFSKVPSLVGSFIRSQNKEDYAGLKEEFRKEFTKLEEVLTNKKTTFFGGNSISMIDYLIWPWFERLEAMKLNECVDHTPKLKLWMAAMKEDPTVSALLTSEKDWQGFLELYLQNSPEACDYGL
# Fam108B inh = blocks mouse Fam108B hydrolase in RBBP9 counter-screen; AID 1947; inhibition, % at 9.51 µM; recombinant Fam108B, FP-Rh probe fluorescence polarization; 0.33% of 300,000 active;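 active = inhibition above the screen mean inhibition plus 3 SD, computed separately per campaign, cut at about 18% in these data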;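 note: inhibitors lower polarization as less probe binds the enzyme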
# LYPLA1 inh = LYPLA1 (human) inhibition in PME1 counter-screen; recombinant LYPLA1, FP-Rh probe fluorescence polarization; inhibition, % at 5.9 µM; 0.16% of 320,000 active; AID 2174; O75608;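 active = inhibition above the mean of all tested compounds plus 3 SD, set per campaign, cut at about 14% in these data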;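 note: inhibitors block serine hydrolase probe labeling of LYPLA1 so polarization falls; 0% = enzyme with DMSO and 100% = wells lacking LYPLA1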
# Target sequence (O75608 whole entry, looked up): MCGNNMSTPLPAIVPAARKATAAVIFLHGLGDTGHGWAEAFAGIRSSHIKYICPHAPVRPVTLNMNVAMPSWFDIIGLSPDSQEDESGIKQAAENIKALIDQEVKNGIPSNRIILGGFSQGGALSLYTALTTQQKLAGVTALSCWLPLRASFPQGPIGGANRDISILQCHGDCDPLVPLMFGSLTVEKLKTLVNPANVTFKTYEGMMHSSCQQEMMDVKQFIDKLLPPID
# * marks the source's active call; other numbers are inactive results; . = not tested or not shown. In the library only some 1.8% were active in any assay of this set; here they are far more common.
SMILES,PME-1 inh,LYPLA2 counter,PAD4 FP inh,GSTO1 inh,Fam108B inh,LYPLA1 inh
Cc1nn(-c2ccccc2)c(C)c1-c1nnc(-c2c(C)nn(-c3ccccc3)c2C)o1,-2,-4,1,0,-4,-3
O=[N+]([O-])c1ccc(O)c(C=Nc2cccc3ncccc23)c1,2,-2,-3,5,-2,-2
Cc1c(NS(=O)(=O)c2cc(C(=O)NCCN(C)C)ccc2Cl)c(=O)n(-c2ccccc2)n1C,5,3,3,37*,7,-1
O=C(O/N=C\c1ccc(N2CCCCC2)c([N+](=O)[O-])c1)c1cccc(Cl)c1,2,15,1,2,3,4
COc1ccccc1NS(=O)(=O)c1ccc(N/N=C/c2ccccc2OCC(=O)O)c([N+](=O)[O-])c1,54*,6,0,-9,8,3
CC(C)[C@@]1(c2ccc(Cl)cc2)ON(c2ccccc2C(F)(F)F)C1=O,-1,4,0,.,.,2
Cc1ccc2c(c1C)NC(C)CC2C (stereo not given),-3,-2,-1,-1,0,1
Cc1ccc(Oc2ccc(OCC(=O)NC(CC(C)C)C(=O)O)cc2)cc1 (stereo not given),-11,-2,-2,38*,-7,-3
CCC(=O)NC(c1cccs1)c1cc([N+](=O)[O-])c2cccnc2c1O (stereo not given),27*,4,0,-2,10,-1
Cc1[nH]c2ccccc2c1CCNC(=O)c1ccc2c(c1[N+](=O)[O-])C(=O)c1ccccc1C2=O,30*,4,-25,10,18,-7
COc1ccc(C2(c3ccc(OC)cc3)NC(=O)N(CC(=O)Nc3cc(C)ccc3OC)C2=O)cc1,-11,-21,-1,7,-6,-16
O=C(NC(C(=O)N/N=C/c1cc([N+](=O)[O-])ccc1O)c1n[nH]c(=O)c2ccccc12)c1ccccc1 (stereo not given),49*,-2,3,-75,7,-4
NC(=S)N=Nc1c(O)[nH]c2c(Br)cc(Br)cc12,5,-10,1,39*,-9,0
O=CN1CCN(C(C(=O)NC2CCCCC2)c2ccc(Cl)cc2)CC1 (stereo not given),-2,0,3,-6,1,1
Cc1nnsc1C(=O)NC1CCCc2c1cnn2-c1ccc(C(C)(C)C)cc1 (stereo not given),2,10,0,35*,-3,3
CCN(CC)CCNC(=O)C(=O)NCC1OCCN1C(=O)c1ccc2c(c1)OCO2 (stereo not given),-4,2,-3,-3,-2,2
CCOc1cc(/C=C/c2ccc3cccc([N+](=O)[O-])c3n2)cc(Cl)c1O,27*,2,-4,5,16,-4
Cc1cc(OCC(=O)NCCCN2CCOCC2)c2c(C)c(C)c(=O)oc2c1,5,4,1,5,1,4
O=C(CNc1ccc(F)cc1)N/N=C/c1c(O)ccc2ccccc12,37*,-2,0,12,9,-9
COC(=O)c1ccc(Cn2nnc3c(=O)[nH]c(C4CCCN(S(=O)(=O)c5ccccc5Cl)C4)nc32)cc1 (stereo not given),10,-2,0,-2,-2,-1
Cc1ccc(NC2=C(NC(=O)c3ccccc3)C(=O)c3ccccc3C2=O)cc1Cl,10,3,3,62*,8,1
CC(C(=O)Nc1ccc([N+](=O)[O-])cc1)N1CCN(C/C=C/c2ccccc2)CC1 (stereo not given),-5,31*,-1,3,-1,-1
CC1(OC(=O)c2ccc(Cl)nc2)C(=O)C=C2C=C3CCCN3C=C2C1=O (stereo not given),1,-2,-5,35*,4,-1
COc1ccc(S(=O)(=O)NNc2nc(C)cc(C)n2)cc1Br,0,2,2,7,2,2
O=C(c1ccccc1F)N1CCN(Cc2nc3sc4c(c3c(=O)[nH]2)CCCC4)CC1,27*,-3,-3,0,0,0
SMILES,PME-1 inh,LYPLA2 counter,PAD4 FP inh,GSTO1 inh,Fam108B inh,LYPLA1 inh
Cc1ccc(NC2CCCN(C(=O)Cc3nonc3C)C2)cc1C (stereo not given),-6,-4,1,0,3,2
O=C(O/N=C\c1ccc(N2CCCCC2)c([N+](=O)[O-])c1)c1cccc(C(F)(F)F)c1,5,9,0,-5,4,0
COc1ccc(-n2c(C)cc(C(=O)COc3ccc(C)nc3[N+](=O)[O-])c2C)cc1,-3,26*,-1,3,5,5
O=C(N/N=C/c1sc(N2CCOCC2)nc1-c1ccccc1)c1ccccc1O,51*,-9,-3,-3,15,-4
O=C(Nc1ccccc1C(=O)O)c1cc(S(=O)(=O)N2CCCCC2)c(Cl)cc1Cl,-4,-1,3,36*,0,1
Cc1ccc(S(=O)(=O)N(C)c2ccccc2C(=O)N2CCOCC2)cc1,5,1,1,4,-1,1
O=C1c2ccccc2C(=O)c2c(Nc3ccc(CCO)cc3)ccc(O)c21,29*,27*,5,39*,17,-3
O=C(NCc1ccc(Cl)cc1)c1ccc2ccccc2n1,-3,-6,2,-8,-1,-4
Cc1ccc(-n2sc3ccccc3c2=O)cc1S(=O)(=O)N1CCCCC1,2,-1,25*,9,2,0
COc1ccc(NC(=O)CO/N=C2\CCCc3nonc32)cc1,-3,-1,-7,0,0,-2
CC(NC(=O)COC(=O)Cc1ccsc1)c1ccccc1 (stereo not given),1,-4,-5,-12,-1,-6
Cc1ccc(Nc2ccc(S(=O)(=O)N3CCOCC3)cc2[N+](=O)[O-])cc1C,12,12,-1,-7,-1,4
CCOC(=O)Cc1csc(NC(=O)c2sc3nc4ccc(C)cc4cc3c2N)n1,58*,-4,-5,3,9,-7
COc1cc(N=C2C(=O)N3c4c(cccc42)C(C)=CC3(C)C)cc(OC)c1,2,4,-9,-3,5,1
COc1ccc(N(CC(=O)NC2CCCC2)C(=O)c2ccc(C)s2)cc1OC,-1,-3,4,-2,-1,0
O=C(COc1cccnc1[N+](=O)[O-])c1ccc(Cl)s1,6,2,-4,35*,5,-3
CCc1nnc(NC(=O)CSc2ccc(-c3ccco3)nn2)s1,2,-4,1,36*,5,0
CC(=O)c1ccc(Nc2ccc([N+](=O)[O-])c3nonc23)cc1,0,-2,2,15,-1,-3
Cc1onc(-c2ccccc2)c1C(=O)NCCCc1ccccc1,-1,-1,-13,.,.,0
O=C(CCCc1ccccc1)NCCc1ccccc1,-4,-5,-7,8,0,2
O=C(N/C=C\c1ccccc1)NCc1ccc(Cl)cc1,-8,-15,-5,-22,-5,-4
